Measured values reported in PubChem BioAssay AID624256 (NMMLSC, 2012).
Hit rate of the full screen: of about 360,000 compounds, about 3,700 (1%) were called active. Roughly 2% stayed inconclusive and do not appear here.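 How the source made its calls: active means normalized GFP-positive differentiation at or above the plate's own cutoff, the solvent-only control mean plus 3 SD; inconclusive means no clear call, values can overlap the other calls; inactive means the rest.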 The list comes from a sample in which actives are over-represented; it also holds similar structures and randomly drawn compounds.

Assay: induction of myeloid progenitor differentiation, primary screen, cell-based, flow cytometry, MLPCN library (AID 624256);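 on GFP+ MAC1+ double positive: cells exposed to compound for four days before flow analysis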;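 on normalized GFP-positive differentiation: cells exposed to compound for four days before flow analysis; 0% = DMSO wells and 100% = fulvestrant positive control at 5 µM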
Details: ER-HoxA9 myeloid progenitors, lysozyme-GFP differentiation, at 10 µM; GFP+ MAC1+ double positive: measured here: differentiation confirmed by MAC1 staining, stronger effect = higher value; normalized GFP-positive differentiation: stronger effect = higher value

SMILES	GFP+ MAC1+ double positive [%]	outcome	normalized GFP-positive differentiation
CCS(=O)(=O)c1ccc(-c2cccc(NC(=O)c3ccc(Br)o3)c2)nn1	1.2		11.8% (active)
COC(=O)[C@@]12C[C@@H](CC(=O)N3CCC(c4ccccc4)CC3)C(=O)N(Cc3ccccc3)C1=CCC(C)(C)C2	1.2	inactive	
CN(Cc1cn(Cc2ccc(C(F)(F)F)cc2)nn1)C1CN(Cc2cn(Cc3ccc(C(F)(F)F)cc3)nn2)S(=O)(=O)C1 (centres undefined)	1.6	inactive	
N#C/C(=C\C1=C(N2CCOCC2)C(=C\c2ccccc2)/CC1)C(=O)Nc1ccccc1F	11.3		127% (active)
CCCCCc1c(Cc2ccccc2)ncn1CCc1ccccc1OC	3.9	inactive	
Cc1ccc2c(c1)c1ncn(Cc3ccc(F)cc3)c(=O)c1n2C	2.8		18% (active)
Cc1ccc(F)c(S(=O)(=O)NC(=O)C2(C)CCN2C(=O)c2ccco2)c1 (centres undefined)	0.9	inactive	
O=C(Cc1c(O)c2ccccc2[nH]c1=O)NCc1ccccc1	0.1	inactive	
CC(C)C1C(=O)N(Cc2cn(CCC3OCCO3)nn2)CCS(=O)(=O)N1Cc1ccc(-c2ccccc2C(F)(F)F)cc1 (centres undefined)	1.5	inactive	
CC1CCCN(C(=O)Cn2c(=O)oc3cc(S(=O)(=O)N4CCCCC4C)ccc32)C1 (centres undefined)	2.1	inactive	
COc1ccc(CNC(=O)[C@H](Cc2c[nH]c3ccccc23)NC(C)=O)cc1OC	0.3	inactive	
Nc1cc(=O)n(Cc2ccccc2)c(=O)n1Cc1ccccc1	1.4	inactive	
COc1cc(OC)cc(C(=O)NCCCn2ccnc2)c1	0.7	inactive	
CCN(C(=O)COC(=O)c1ccccc1O)c1cccc2ccccc12	0.7		11.2% (active)
COc1ccccc1C(=O)N/C(=C/c1ccco1)C(=O)Nc1ccc(C(=O)O)cc1	1.5	inactive	
COC(=O)C[C@@H]1C=C[C@@H](NC(=O)c2cccnc2)[C@@H](CO)O1	1.2	inactive	
Cc1ccc2[nH]c(=O)c(-c3nc4c(C)cccn4c3NCc3ccco3)cc2c1	0.8	inactive	
Oc1ccccc1C1=NN(c2ccccc2)C(c2ccccc2)C1 (centres undefined)	0.2	inactive	
CC[n+]1cc(C)ccc1/C=C/c1ccc(N(C)C)cc1	14.3		385% (active)
COc1ccc(Sc2ccc(NC(=O)c3cccc(Cl)c3)cc2C#N)cc1	1.1	inactive	
CC(C)C[C@@H](COCc1ccc(Cl)cc1)N1CCN(C(=O)c2ccc(Cl)cc2Cl)CCC1=O	0.8	inactive	
COc1ccc(Cn2c(=S)[nH]c3cc(C(=O)N4CCCCC4)ccc3c2=O)cc1	0.2	inactive	
CCOc1ccc(CC(=O)NCCS(=O)(=O)N2CCN(c3ccccc3)CC2)cc1	0.6	inactive	

SMILES	GFP+ MAC1+ double positive [%]	outcome	normalized GFP-positive differentiation
O=C(COC(=O)c1ccccc1O)NCc1ccco1	0.8	inactive	
CCOc1ccc(CCNC(=O)Nc2ccccc2)cc1OCC	0.6	inactive	
Nc1nc2cc(Cl)ccc2n1N	1.5	inactive	
CCOC(=O)N1CCN(C(=O)c2cc3c(-c4ccc(Cl)cc4)nn(C)c3s2)CC1	33.3		83.1% (active)
CC(C)(C)SCCNC(=O)c1cccc([N+](=O)[O-])c1	1.8	inactive	
Clc1cccc(Cc2c(-c3cccc(Cl)c3)nc3ccc(Cl)cn23)c1	0.4	inactive	
Cc1cc(C)n2c(Nc3c(C)cccc3C)c(CCc3ccccc3)nc2n1	0.8	inactive	
CC(C)C1Cc2[nH][nH]c(=O)c2C(c2ccc(Cl)cc2)O1 (centres undefined)	1.1	inactive	
CCOC(=O)C1=CC[C@@H](c2ccncc2)N(S(=O)(=O)c2ccc(C)cc2)C1	1.2	inactive	
COc1cccc(/C=C2\Sc3ccc(C(=O)NCC4CCCO4)cc3N(C)C2=O)c1 (centres undefined)	3.7	inactive	
CCOc1ccc(-n2c(SCC(=O)Nc3cc(C(=O)O)ccc3Cl)nc3ccccc3c2=O)cc1	1.1	inactive	
CC1(C(=O)NS(=O)(=O)Cc2cccc(Cl)c2)CCN1C(=O)Cc1ccccc1 (centres undefined)	1.3	inactive	
CCOC(=O)[C@]12CCCC=C1N(CCC1=CCCCC1)C(=O)[C@H](CC(=O)N1CCCCC1)C2	3	inactive	
O=C(Nc1ccc(F)cc1)C(CCc1ccccc1)N1CCN(CC(=O)N2CCCC2)CC1 (centres undefined)	1.3	inactive	
CCOC(=O)N1CCN(C(=O)c2ccc3c(=O)n(CCc4ccc(OC)c(OC)c4)c(=O)[nH]c3c2)CC1	6.8		56% (active)
COc1ccc(-c2cc3c(c4c2ccn4C)C2CCC3C2)cn1 (centres undefined)	1.4	inactive	
CCC(C(=O)Nc1c(C)cccc1C)n1c(-c2cc(C)cs2)nc2ccccc21 (centres undefined)	3.7	inactive	
CCOC(=O)CSc1nnc(CNC(=O)c2cccs2)n1-c1ccccc1	1.4	inactive	
CC(NC(=O)c1cccc(S(=O)(=O)N2CCc3ccccc3C2)c1)c1ccco1 (centres undefined)	0.3	inactive	
CC(CNC(=O)c1ccc(Br)o1)NC(=O)c1ccc(Br)o1 (centres undefined)	4.1	inactive	
CCC(C(=O)NCc1ccccc1)n1c(Cc2cc(F)cc(F)c2)nc2ccccc21 (centres undefined)	2	inactive	
COc1ccccc1C(=O)OCC(=O)Nc1cccc(S(=O)(=O)NC2=NCCCCC2)c1	1.4	inactive	
O=S1(=O)CC(N2CCN(Cc3ccccc3F)CC2)CN1Cc1cn(Cc2cccc(C(F)(F)F)c2)nn1 (centres undefined)	1	inactive	

SMILES	GFP+ MAC1+ double positive [%]	outcome	normalized GFP-positive differentiation
Cc1ccc(NC(=O)CCN2C(=O)c3ccccc3C2=O)cc1C	0.6	inactive	
CCOC(=O)[C@]12CCCC=C1N(CCC1=CCCCC1)C(=O)[C@H](CC(=O)NCCCOC)C2	2.8	inactive	
Cc1ccc(/C=C2\SC(=S)N(CCC(=O)Nc3ccc(O)cc3)C2=O)cc1	17.3		264% (active)
CCc1nc2c(OCCOc3ccccc3)cccn2c1N(C)C(=O)c1cccs1	0.5	inactive	
Cc1ccc(Cc2c(-c3ccc(Cl)cc3)nc3c4ccccc4ccn23)cc1	0.4	inactive	
CNc1nc2c(C)cccn2c(=O)c1C=Nc1ccc(OC)cc1	0.6	inactive	
Cc1cccc(-n2c(SCC(=O)Nc3cccc(S(=O)(=O)NC4=NCCCCC4)c3)nc3ccccc3c2=O)c1C	2.9		30% (active)
COC(=O)[C@@]12C[C@@H](CC(=O)NCc3cccc(C(F)(F)F)c3)C(=O)N(Cc3ccco3)C1=CCC(C)(C)C2	3.5	inactive	
CC1(C(=O)NCc2ccccc2)CSCC(=O)N1CCCN1CCOCC1 (centres undefined)	4	inactive	
Cc1cc(C)c2nc3nc(C)cc(C)c3c(N)c2c1	2.1		151% (active)
CCOc1ccc(C2C3=C(CCCC3=O)N(CC(=O)O)C3=C2C(=O)CCC3)cc1	0.6	inactive	
CCCS(=O)(=O)NC(=O)C1(C)CCCN(C(=O)c2cc(C)on2)C1 (centres undefined)	0.6	inactive	
O=[N+]([O-])c1ccccc1Nc1ccc(O)cc1	0.4	inactive	
CC(OC(=O)c1ccc(Cl)cc1O)C(=O)NCCC1=CCCCC1 (centres undefined)	0.3	inactive	
COc1ccc(CC(N)c2csc(NC(=O)Cc3ccccc3)n2)cc1 (centres undefined)	0.8	inactive	
Cc1cc2nc3c(=O)n(Cc4ccccc4)c(=O)[nH]c3nc2cc1N	5		282% (active)
Cc1ccc(NC(=O)C(C)OC(=O)Cc2c[nH]c3ccccc23)cc1S(=O)(=O)N1CCOCC1 (centres undefined)	1		9.47% (active)
CCOc1nc(NCCN2CCOCC2)nc(Nc2ccc(C)cc2)n1	0.6	inactive	
CCOC(=O)[C@H]1Nc2ccc(Cl)cc2[C@@H]2[C@H]1C1CC(c3ccccc31)N2C(=O)OCc1ccccc1 (some centres undefined)	1	inactive	
Cc1nn(-c2cc(Cl)ccc2N)c(=O)c2ccccc12	7.4		51.3% (active)
CCCc1cc(-c2n[nH]c(=S)n2Cc2ccccc2)cs1	5.8	inactive	
